PLK1 PBD inh – inhibitors of human Plk1 polo box domain binding; P53350; Plk1 PBD phosphopeptide binding, fluorescence polarization; inhibition, %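 (tested at about 20 µM)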; 97,000 compounds, 0.13% hits; in the data active = inhibition above about 34%, passing the limit was not always enough
Target sequence (P53350 whole entry, looked up, the tested form may be a part): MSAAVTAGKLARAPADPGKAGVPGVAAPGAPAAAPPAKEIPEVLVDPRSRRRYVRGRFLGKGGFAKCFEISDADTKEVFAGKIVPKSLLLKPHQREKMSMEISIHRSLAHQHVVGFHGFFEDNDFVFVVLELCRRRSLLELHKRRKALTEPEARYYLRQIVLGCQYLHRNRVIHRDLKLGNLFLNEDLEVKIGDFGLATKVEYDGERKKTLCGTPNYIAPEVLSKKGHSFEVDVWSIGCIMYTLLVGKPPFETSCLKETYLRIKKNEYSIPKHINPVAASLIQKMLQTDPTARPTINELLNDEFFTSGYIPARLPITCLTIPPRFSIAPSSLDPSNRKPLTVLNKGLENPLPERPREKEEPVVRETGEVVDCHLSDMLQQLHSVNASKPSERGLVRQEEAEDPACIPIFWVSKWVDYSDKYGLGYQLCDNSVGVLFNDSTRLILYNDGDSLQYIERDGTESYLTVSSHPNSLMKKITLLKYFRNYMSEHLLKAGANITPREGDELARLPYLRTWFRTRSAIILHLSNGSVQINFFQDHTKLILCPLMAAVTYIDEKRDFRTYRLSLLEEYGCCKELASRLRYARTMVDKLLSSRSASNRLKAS
PLK1 inh – blocks human PLK1 kinase activity | P53350 | recombinant PLK1 kinase, TR-FRET peptide phosphorylation | inhibition, % at 10 µM | 97,000 compounds, 0.53% hits | AID 619;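 active = inhibition of 50% or more in the single-concentration screen; inactive = inhibition below 50%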
CYP2C19 act – increases human CYP2C19 enzyme activity | 96,000 tested, under 10 active | P33261 | activation factor at 5 µM | recombinant CYP2C19, luciferin-H EGE luminescence; hits give high values; 0 = fully inhibited enzyme, 1 = untreated enzyme;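 active = activation factor of at least 2 at 5 µM in the primary screen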
CYP2C9 act – activators of human CYP2C9; P11712; activation factor at 5 µM; recombinant CYP2C9, luciferin-H conversion, luminescence; hits give high values; factor 1 = untreated enzyme, 0 = blocked; 96,000 compounds, 1.4% hits;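 active = activation factor of 2 or more for CYP2C9 at a 5 µM dose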
CYP2C19 inh – inhibitors of human CYP2C19 | P33261 | inhibition, % at 5 µM | 96,000 compounds, 21% hits | AID 778 | CYP2C19 Supersomes, luciferin-H EGE luminescence, 30 min;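 active = CYP2C19 inhibition above a set limit at 5 µM in the primary screen, cut at about 50% in these data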
CYP2C9 inhib – human CYP2C9 inhibition. 96,000 compounds, 20% hits. inhibition, % at 5 µM. CYP2C9 Supersomes, luciferin-H conversion, luminescence. AID 777;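 active = blocking of liver enzyme CYP2C9 beyond about 50% at 5 µM, limit read from the data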
Numbers stand for hits; - = inactive; . = no result given. An excerpt weighted towards active compounds, which were near 28% of everything screened.

SMILES | PLK1 PBD inh | PLK1 inh | CYP2C19 act | CYP2C9 act | CYP2C19 inh | CYP2C9 inhib
O=C(COC(=O)c1ccccn1)c1ccc(Br)cc1 | . | . | - | - | 57 | -
CCc1ccc(C2CC(c3cccc(Cl)c3)n3nc(N)nc3N2)cc1 (stereo not given) | . | . | - | - | - | -
Cc1ccc(NC(=O)CO/N=C(\N)c2nonc2N)cc1 | - | - | - | - | 70 | -
O=C(Nc1ccccc1C(=O)Nc1ccccc1C(=O)NCc1ccco1)c1ccco1 | - | - | - | - | - | -
COc1cccc2sc(N(C)c3ccccc3)nc12 | - | - | - | - | 78 | -
Cc1ccc(C)c(NC(=O)CS(=O)(=O)c2cn(C)c3ccccc23)c1 | - | - | . | . | . | .
Clc1ccc(NNc2ccnc3cc(Cl)ccc23)cc1 | - | - | - | - | 66.5 | 80.2
COc1ccc(C(=O)Cn2nnc(-c3ccccc3NC(=O)C3CCCCC3)n2)cc1 | - | - | - | - | - | 85
O=[N+]([O-])c1ccc(Sc2nccn2Cc2ccccc2)cc1 | - | - | - | - | 95.6 | 70.3
Cc1ccc(C(=O)N/C(=C\c2cccs2)C(=O)NC2CCCCC2)cc1 | - | - | - | - | - | -
COc1cccc(C2C(C(=O)Nc3nc4ccccc4s3)=C(C)NC3=C2C(=O)CC(C)(C)C3)c1OC (stereo not given) | - | - | - | - | - | -
CCn1c(C(=O)N2CCC(C(=O)NCc3cccs3)CC2)cc2sccc21 | - | - | - | - | - | -
Cc1cc(C)nc(-n2nc(C)c3c(=O)[nH]c(C(F)(F)F)nc32)n1 | - | - | - | - | - | -
O=C(c1ccc(Cl)cc1)C1C2C(=O)N(c3ccccc3)C(=O)C2C2CCCN21 (stereo not given) | - | - | - | - | 78.9 | 78.5
CN(C)S(=O)(=O)c1ccc2c(c1)nc(CCC(=O)NCC1CCCCC1)n2C | - | - | - | - | - | -
COc1ccc(-c2nn(CC(=O)Nc3ccc(Cl)c(Cl)c3)c(=O)c3ccccc23)cc1 | - | - | - | - | - | 87.2
O=C(CCc1nc(-c2ccccc2)no1)NCC1CCCO1 (stereo not given) | - | - | - | - | - | -
Cn1nc(C(F)(F)F)c(/C=N/OC(=O)c2ccccc2Cl)c1SCc1ccccc1Cl | - | - | - | - | 68.4 | 93.3
COc1ccc(-c2ncc3ccccn23)cc1 | - | - | - | - | 62.0 | -
S=C1SCN(Cc2ccccn2)CN1Cc1ccco1 | - | - | - | - | - | -
C=C(C)CSc1nnc2n(C)c(=O)c3c4c(sc3n12)CCC4 | . | . | - | - | 55 | 56
O=C(NCc1ccco1)c1sc2cc(Cl)ccc2c1Cl | - | - | . | . | . | .
CC(C)Cn1c2c(c(O)c(C(=O)Nc3ncccc3O)c1=O)CCCC2 | - | - | - | - | - | -
CN(C)c1ccnc(Oc2ccccc2)c1C#N | - | - | - | - | - | -
CCCn1c(SCC(=O)Nc2cccc(C)n2)nnc1-c1ccco1 | - | - | - | - | - | -
SMILES | PLK1 PBD inh | PLK1 inh | CYP2C19 act | CYP2C9 act | CYP2C19 inh | CYP2C9 inhib
COc1ccc(CN2C(=O)C(O)(CC(=O)c3ccc4c(c3)OCO4)c3ccccc32)cc1OC (stereo not given) | - | - | - | - | - | -
C=C(C)Cn1c(=O)c2c(nc3n2CCN3c2cccc(Cl)c2C)n(C)c1=O | . | . | - | - | - | 50
Cc1ccc(C)c(N(C(=O)Cc2cccs2)C(C(=O)NC2CCCC2)c2ccc(C)o2)c1 (stereo not given) | - | - | - | - | - | 73.4
COC(=O)c1ccc(/C=C(\C#N)c2nc3ccccc3s2)cc1 | - | - | - | - | - | -
COCc1nnc(NC(=O)CC(C)C)s1 | - | - | . | . | . | .
Cc1cccc(-n2ncc3c(N4CCCC4)ncnc32)c1 | - | - | . | . | . | .
CCOc1ccc2[nH]c(=O)c(CN(CCOC)C(=O)N3CCOCC3)cc2c1 | - | - | - | - | - | -
O=C1CC(c2cccc(Cl)c2)Cc2nc(N3CCOCC3)ncc21 (stereo not given) | - | - | - | - | 72 | 59
CCOC(=O)C(Cc1ccc(NC(=O)/C(=C/c2ccc(OC(C)=O)cc2)NC(C)=O)cc1)N1C(=O)c2ccccc2C1=O (stereo not given) | - | - | - | - | - | 60
